“And” between values parts separate entries of the source, which are not always exact repeats. Equal entries are not always repeated. The whole screen tested about 16,000 compounds, of which about 5,100 (32%) were called active. Roughly 25% stayed inconclusive and do not appear here. The call rests on the fitted dose curve; in most records, active means well fitted curve in the direction sought with a large enough effect; inconclusive means small, poorly fitted or top-dose-only effect, or effect the other way; inactive means no such curve, though single readings can be large or run the other way. Some of the results follow. Square brackets hold non-standard residues; d marks the D form. Peptide text beside a SMILES is read from it.
On the % scale 0 is the no-effect control and ±100 the full control effect.

The target of the experiment is Cytochrome P450 3A4 (Homo sapiens) (UniProt P08684). Kind of experiment: Cytochrome panel assay with activity outcomes. Conditions: recombinant CYP, pro-luciferin dealkylation, luminescence, p450-cyp3a4; series mostly up to 57.1 µM; activity, negative = inhibition: at the top concentration.
Sequence of Cytochrome P450 3A4 (Homo sapiens) (P08684 whole entry, looked up): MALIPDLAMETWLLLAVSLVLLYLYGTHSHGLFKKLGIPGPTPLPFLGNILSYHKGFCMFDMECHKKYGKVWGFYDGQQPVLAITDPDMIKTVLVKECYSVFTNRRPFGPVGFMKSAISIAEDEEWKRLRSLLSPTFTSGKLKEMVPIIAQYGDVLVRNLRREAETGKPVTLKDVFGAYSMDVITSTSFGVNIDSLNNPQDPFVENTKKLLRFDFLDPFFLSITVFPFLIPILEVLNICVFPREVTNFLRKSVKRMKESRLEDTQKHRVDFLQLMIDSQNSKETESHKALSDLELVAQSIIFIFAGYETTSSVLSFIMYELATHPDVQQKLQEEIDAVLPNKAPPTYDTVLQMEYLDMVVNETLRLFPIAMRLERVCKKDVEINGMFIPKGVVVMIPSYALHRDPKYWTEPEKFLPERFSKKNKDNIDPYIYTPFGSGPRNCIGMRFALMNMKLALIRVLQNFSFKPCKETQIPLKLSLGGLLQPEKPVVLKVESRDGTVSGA
Take `CC(C)CC(=O)Nc1ccc2c(c1)oc1ccccc12`: the “activity, negative = inhibition” value was -15.6% (inactive).
As a reminder, the AC50 is the concentration giving half of the maximal activity seen. As for `COC(=O)C/C=C\[C@H](C)[C@@H](OC)c1ccccc1Br`, the activity, negative = inhibition is -22.3% [at 11.4 µM] (inactive).
For the compound `CC(=O)Nc1ccc(NC(=O)C2CCN(S(=O)(=O)c3cccc4nonc34)CC2)cc1`, the “activity, negative = inhibition” value was -29.4% (inactive).
As to `CN(C)c1ncc2nc(-c3ccccc3)c(=O)n(C3CC3)c2n1`, the “activity, negative = inhibition” value was -24.9% (inactive).
For `CC(C)CO/N=C1/C[C@@H](O)[C@@H](O)[C@@H]2[C@@H]3C(=O)N(Cc4ccccc4)C(=O)[C@H]3CC[C@@H]12`, the activity, negative = inhibition was -11.8% [at 11.4 µM] (inactive).
Take `CN(C)c1nccc(N(Cc2ccccc2)Cc2ccccc2)c1C#N`: the half-maximal activity concentration (AC50) is 12.6 µM (active).
`CCOC(=O)c1ccc(S(=O)(=O)N2CCN(C)CC2)cc1`: the AC50 result is “inactive”.
For `Cc1cc2c(nc1C)CCCN2C[C@H](O)CN1CCCc2nc(-c3ccc(Br)cc3)ccc21`, the half-maximal activity concentration (AC50) is 3.98 µM (active).
Regarding `CC(=O)N1CCC2(CC1)CN(C(=O)Nc1cccc(C#N)c1)C2`, the “activity, negative = inhibition” value was -13.8% (inactive).
`Brc1ccc(-c2nnc(-c3ccccc3)c(N3CCSCC3)n2)cc1`: the “activity, negative = inhibition” value was -22.4% (inactive).
The same measure, in the same setting: to `O=C(NCc1cccnc1)[C@@H]1[C@@H](C(=O)O)[C@H]2CC[C@@H]1O2` belongs -23.9% [at 11.4 µM] (inactive).
Turning to `CC1(C)C(=O)C(c2ccccc2)=C2CN3C(=O)N(CCc4ccccc4)C(=O)C3(Cc3ccccc3)C=C21` (centres undefined), the concentration at half-maximal activity (AC50) is 2 µM (active).
As for `CC[C@H](Cc1c(I)cc(I)c(N)c1I)C(=O)O`, the activity, negative = inhibition was -23.4% [at 25.6 µM] (inactive).
In the case of `O=C(CCN1CCCCC1)c1csc2ccccc12`, the activity, negative = inhibition was -13.8% [at 11.4 µM] (inactive).
Turning to `CC(=O)Nc1c(I)c(C(=O)N[C@H]2[C@@H](O)[C@H](O)[C@H](CO)O[C@@H]2O)c(I)c(N(C)C(C)=O)c1I`, the activity, negative = inhibition is -2.58% [at 25.6 µM] (inactive).
Regarding `CC1(C)Cc2c(sc3nc(SCC(=O)NCc4ccccc4)n(-c4ccccc4)c(=O)c23)CS1`, the half-maximal activity concentration (AC50) is 3.55 µM (active).
With `CC1=CC(C)(C)N(C)C(=O)N1c1ccc(Cl)cc1`, the activity, negative = inhibition was -0.338% [at 2.29 µM] (inactive).
Turning to `O=C(c1c[nH]c(=O)n(-c2ccccc2)c1=O)N1CCc2ccccc21`, the “activity, negative = inhibition” value is -8.97% (inactive).
With `O=C(C[n+]1cccc(NC(=O)c2ccccc2)c1)c1ccc(NC(=O)c2ccccc2)cc1`, the activity, negative = inhibition is 9.66% [at 2.29 µM] (inactive).
Same read-out and setting: to `CC(C)C[C@H](NC(=O)[C@@H](O)[C@H](N)Cc1ccccc1)C(=O)O` belongs -14.6% (inactive).
Regarding `CCCn1c2c(c(O)c(C(=O)NCc3ccccc3)c1=O)CCCC2`, the AC50 is 17.8 µM (active).
With `NCC(=O)N[C@H](CO)C(=O)O` (H-Gly-[dS]-OH), the activity, negative = inhibition was -9.24% [at 11.4 µM] (inactive).
In the case of `O=c1cnc2cnc(Oc3ccccc3)nc2n1C1CC1`, the “activity, negative = inhibition” value is -19.7% (inactive).
As to `CS(=O)(=O)N1CCC2(CCN(c3cccc(-c4ccccc4)c3)CC2)CC1`, the “activity, negative = inhibition” value was -21.2% (inactive).
In the case of `COc1ccc(NC(=O)COC(=O)c2c(-c3ccccc3)noc2C)cc1`, the half-maximal activity concentration (AC50) is 7.08 µM (active).
Still for that read-out and setting: to `COc1cc(C)nc(N2CCCC(C(=O)Nc3cc(Cl)ccc3OC)C2)n1` (centres undefined) belongs 7.08 µM (active).
On to `Nc1ncc(-c2ccccc2)n1CC1CCCO1` (centres undefined), for which the AC50 was 7.08 µM (active).
Same read-out and setting: the figure for `Fc1ccc(Nc2nc(-c3ccoc3)nc3ccccc23)cc1` is 3.98 µM (active).
With `Cc1cc(C)cc(N2C(=O)CC(Sc3nnnn3-c3ccccc3)C2=O)c1` (centres undefined), the AC50 was 2 µM (active).
Turning to `O=C(N/N=C/C1C(c2ccccc2)C1(Cl)Cl)c1cccc(Br)c1` (centres undefined), the half-maximal activity concentration (AC50) was 12.6 µM (active).
`Cc1nc2ccccc2nc1SCC(=O)N1CCC(C)CC1`: the activity, negative = inhibition is 3.87% [at 2.29 µM] (inactive).
In the case of `CCCCOc1ccc(-c2nnn(CC(=O)c3c[nH]c4ccccc34)n2)cc1`, the AC50 result is “inactive”.
Still for that read-out and setting: the figure for `COc1ccc(Nc2ncnc3sc(-c4ccccc4)cc23)cc1` is 11.2 µM (active).
For the compound `O=[n+]1c2c(n([O-])c3cc(F)c(F)cc31)CCCC2`, the “activity, negative = inhibition” value is 4.83% (inactive).
As to `O=C1C[C@@H](O)[C@@H](O)[C@H]2[C@@H]3C(=O)N(c4cccc(Oc5ccccc5)c4)C(=O)[C@@H]3CC[C@H]12`, the activity, negative = inhibition was -19.7% [at 11.4 µM] (inactive) and -7.2% [at 11.4 µM] (inactive).
Regarding `O[C@H](C[C@@H]1CCCCN1)c1ccc2c(c1)oc1ccccc12`, the activity, negative = inhibition was -5% [at 11.4 µM] (inactive).
Same read-out and setting: to `CN1CCN(c2ncc3ncc(=O)n(-c4ccccc4)c3n2)CC1` belongs -3.73% (inactive); to `Cc1cc2nc(-c3ccc(SCC(=O)N4CCc5ccccc54)nc3)[nH]c2cc1C`, -3.98% [at 2.29 µM] (inactive).
`COc1ccc(CNc2ncncc2-c2ccc(N(C)C)cc2)c(OC)c1`: the AC50 was 0.2 µM (active).
As for `CS(=O)(=O)Nc1cccc(-c2nccc(-n3ccnc3)n2)c1`, the half-maximal activity concentration (AC50) is 1.58 µM (active).
On the same count and under the same terms, the figure for `CC1CC2=C(NC(=S)NC2c2ccc(F)cc2)/C(=C/c2ccc(F)cc2)C1` (centres undefined) is 5.01 µM (active).
In the case of `C[C@@H](CCC(=O)O)C(=O)O`, the activity, negative = inhibition is -7.96% [at 11.4 µM] (inactive).
For the compound `COc1ccccc1-c1nccc(NCc2ccccc2)n1`, the AC50 was 15.8 µM (active).
For the compound `COc1ccc(OC)c(NC(=O)c2cc3n(n2)C(C(F)(F)F)CC(c2ccc4c(c2)OCO4)N3)c1` (centres undefined), the AC50 is 3.98 µM (active).
`CC[C@@H](CS(=O)(=O)O)[N+](=O)[O-]`: the activity, negative = inhibition is -18% [at 11.4 µM] (inactive).
As for `NC(=O)NC(=O)Nc1ccccc1Cl`, the “activity, negative = inhibition” value is -6.66% (inactive).
In the case of `COc1ccc2[nH]cc(CCNc3ncncc3-c3ccc(N(C)C)cc3)c2c1`, the AC50 is 0.501 µM (active).
As to `O=C(Cn1cnc2ccccc2c1=O)Nc1nnc(SCc2ccccc2)s1`, the “activity, negative = inhibition” value is -5.34% (inactive).
Regarding `Cc1cc(C)c2nc3c(c([C@H](O)[C@@H]4CCCCN4)c2c1)CC/C3=C/c1ccc(Cl)cc1`, the activity, negative = inhibition is -1.86% [at 11.4 µM] (inactive).
Regarding `O=C(O)c1ccccc1N[C@H](c1ccccc1)c1ccc2cccnc2c1O`, the activity, negative = inhibition was -13.5% [at 11.4 µM] (inactive).
Turning to `O=S(=O)(O)CCCc1cccc2ccccc12`, the activity, negative = inhibition is -8.32% [at 11.4 µM] (inactive).
Consider `COc1cccc(Cn2c(=O)c(CCc3ccccc3)nc3cncnc32)c1`, for which the half-maximal activity concentration (AC50) is 2.51 µM (active).
For the compound `Cc1cc(OCC(F)(F)C(F)(F)C(F)(F)C(F)(F)C(F)(F)C(F)F)nc(N)n1`, the “activity, negative = inhibition” value was -27.6% (inactive).
On to `C/C(=N\[N+](C)(C)C)c1ccc(C)c(C)c1`, for which the activity, negative = inhibition was -5.81% [at 11.4 µM] (inactive).
The same measure, in the same setting: the figure for `Oc1c(Br)cc(CN(Cc2cc(Br)c(O)c(Br)c2)C2CCCCC2)cc1Br` is -9.71% [at 11.4 µM] (inactive).
In the case of `CCCc1cc2c(cc1NC(=O)c1ccc(Br)cc1)OCO2`, the half-maximal activity concentration (AC50) was 1.12 µM (active).
Still for that read-out and setting: the figure for `O=C(CSCc1cccc(Cl)c1)NCc1ccc2c(c1)OCO2` is 1.12 µM (active).
For the compound `COc1ccc(C(=O)N/C(=C/c2cccs2)C(=O)NCCCn2ccnc2)cc1OC`, the AC50 was 1.58 µM (active).
As to `Cc1cc(C)c(C#N)c(SCS(=O)c2ccc(C(C)(C)C)cc2)n1` (centres undefined), the AC50 was 7.94 µM (active).
On the same count and under the same terms, to `CN(C)C(=O)c1ccc(-c2ccc3ncnc(NCc4cccs4)c3c2)cc1` belongs 10 µM (active).
In the case of `CC(=O)c1ccc(NC(=O)C2CC(c3ccc(F)cc3)=NO2)cc1` (centres undefined), the “activity, negative = inhibition” value was -15.6% (inactive).
Still for that read-out and setting: to `CC(C)(Oc1ccc(CCNC(=O)c2ccc(Cl)cc2)cc1)C(=O)O` belongs -9.06% [at 25.6 µM] (inactive).
Same read-out and setting: to `OC[C@H]1NC[C@H](O)[C@@H](O)[C@H]1O` belongs -7.16% (inactive); to `CC1=c2c(oc3cc(O)c(Nc4c(C)cc(O)cc4O)c(C)c23)=CC(=O)C1=Nc1c(C)cc(O)cc1O`, -19.4% [at 11.4 µM] (inactive); to `Cc1ccccc1C(=O)NNC(=O)c1ccoc1C`, -11.1% (inactive).
As for `CCc1cc2cc(C)c(C)cc2nc1SCC(=O)NNC(=O)c1ccco1`, the concentration at half-maximal activity (AC50) is 8.91 µM (active).
In the case of `c1cncc(CNc2ncncc2-c2ccc3c(c2)OCO3)c1`, the AC50 is 0.398 µM (active).
Turning to `COc1ccc(CN2CN(c3ccc(Cl)cc3)C(=O)N(n3cnnc3)C2)cc1`, the AC50 is 14.1 µM (active).
Consider `Cc1cccc(OCC(=O)NNC(=O)CSc2ncc(C#N)c(N)n2)c1`, for which the AC50 is 14.1 µM (active).
Still for that read-out and setting: to `COc1ccc2oc(-c3ccc(C)c(NC(=O)c4ccc(N5CCOCC5)c([N+](=O)[O-])c4)c3)nc2c1` belongs 6.31 µM (active).
Consider `C/C(CCN1CCCCc2nc(C)c(C)cc21)=N\O[C@@H](C)CN1CCCc2nc(C)c(C)cc21`, for which the AC50 is 3.16 µM (active).
On the same count and under the same terms, to `O=c1cnc2cnc(Nc3ccccc3)nc2n1Cc1cccs1` belongs 15.8 µM (active); to `Cc1ccc(Cn2cnc3c(nnn3Cc3ccc(Cl)cc3)c2=O)cc1`, 3.16 µM (active).
Take `COc1ccccc1-c1cncnc1NCc1cccs1`: the AC50 is 0.398 µM (active).
For `Cc1ccc2nc(-c3cccnc3)oc2c1`, the half-maximal activity concentration (AC50) was 39.8 µM (active).
Regarding `O=C1C2Sc3[nH]c(=O)sc3C(c3ccccc3)C2C(=O)N1c1ccc(Cl)cc1` (centres undefined), the AC50 is 12.6 µM (active).
`O=C(O)c1ccccc1C(=O)Nc1cc2c(cc1Br)-c1ccccc1C2=O`: the activity, negative = inhibition was -24.8% [at 11.4 µM] (inactive).
Regarding `COC(=O)[C@@]1(Cc2ccc(F)cc2)[C@H]2c3cc(C(=O)N(C)C)n(Cc4c(CO)[nH]cc(C)c4=O)c3C[C@H]2CN1C(=O)c1ccccc1`, the half-maximal activity concentration (AC50) is 1.58 µM (active).
`O=c1nc(N2CCCCCC2)nc(N2CCCCCC2)[nH]1`: the “activity, negative = inhibition” value was -19.4% (inactive).
On to `COc1cccc(Cn2c(=O)c(CCc3ccccc3)nc3cnc(OC)nc32)c1`, for which the AC50 is 2.51 µM (active).
Turning to `NC(=O)CNC(=O)[C@@H]1CC2(CC(c3ccccc3)=NO2)CN1C(=O)c1ccc(Br)cc1` (some centres undefined), the activity, negative = inhibition is -5.09% [at 11.4 µM] (inactive).
As for `CN(C)Cc1cc(Cl)c(O)c(CN(C)C)c1`, the activity, negative = inhibition was -5.94% [at 11.4 µM] (inactive).
As for `COc1ccccc1-c1cncnc1Nc1ccc(F)cc1`, the AC50 is 0.158 µM (active).
Consider `CCc1nc(SCC(=O)c2ccc(Cl)s2)c2oc3ccccc3c2n1`, for which the AC50 is 7.94 µM (active).
As for `NS(=O)(=O)c1ccc(N=Nc2nc3[nH]cnc(=S)c3[nH]2)cc1`, the activity, negative = inhibition is -11.9% [at 11.4 µM] (inactive).
As to `CN(C)c1nc2c(c(=O)[nH]c(=O)n2C)n1Cc1ccccc1Br`, the “activity, negative = inhibition” value is -21% (inactive).
For the compound `Cc1[nH]c2ccccc2c1-c1cc(-c2cc(-c3c(C)[nH]c4ccccc34)on2)no1`, the activity, negative = inhibition was -5.38% [at 11.4 µM] (inactive).
As for `Fc1cccc(CSc2ncnc3c2ncn3[C@H]2CCCS2)c1`, the activity, negative = inhibition is -11.8% [at 11.4 µM] (inactive).
For the compound `COC(Cc1nnc(SC)n1-c1ccc(Cl)cc1)OC`, the “activity, negative = inhibition” value was -7.38% (inactive).
As for `CCOC(=O)C(C(=O)NCc1ccc(C)cc1)c1ncc(C(F)(F)F)cc1Cl` (centres undefined), the AC50 was 1.26 µM (active).
Turning to `COC(=O)COc1cccc(NC(=O)c2ccc(C)cc2)c1`, the AC50 is 17.8 µM (active).
Regarding `OC(COc1ccc(OCC(O)CN2CCCCCC2)cc1)CN1CCCCCC1` (centres undefined), the “activity, negative = inhibition” value was 3.14% (inactive).
The same measure, in the same setting: the figure for `CSc1ccc2nnc(-c3cccc(F)c3)n2n1` is 0.102% (inactive).
In the case of `c1nc(NC2CCNCC2)c2cc(-c3ccoc3)ccc2n1`, the “activity, negative = inhibition” value is -15.6% (inactive).

The record behind these values is PubChem BioAssay AID1851 (National Center for Advancing Translational Sciences (NCATS), 2009).
